# Source: PubChem (Sanford-Burnham Center for Chemical Genomics)
# Mdm2-MdmX inh – inhibitors of human Mdm2-MdmX association, primary screen, cell-based, luminescence, split luciferase, SaOS-2, uHTS. Protein Mdm4 (Homo sapiens) + E3 ubiquitin-protein ligase Mdm2 (Homo sapiens), …. SaOS-2 split-luciferase Mdm2/MdmX complementation. inhibition, % at 8 µM. 330,000 compounds, 3% hits. AID 485346, 2010;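 active = inhibition of at least 50% at 8 µM in the primary screen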
# Target sequence (O15151 whole entry, looked up): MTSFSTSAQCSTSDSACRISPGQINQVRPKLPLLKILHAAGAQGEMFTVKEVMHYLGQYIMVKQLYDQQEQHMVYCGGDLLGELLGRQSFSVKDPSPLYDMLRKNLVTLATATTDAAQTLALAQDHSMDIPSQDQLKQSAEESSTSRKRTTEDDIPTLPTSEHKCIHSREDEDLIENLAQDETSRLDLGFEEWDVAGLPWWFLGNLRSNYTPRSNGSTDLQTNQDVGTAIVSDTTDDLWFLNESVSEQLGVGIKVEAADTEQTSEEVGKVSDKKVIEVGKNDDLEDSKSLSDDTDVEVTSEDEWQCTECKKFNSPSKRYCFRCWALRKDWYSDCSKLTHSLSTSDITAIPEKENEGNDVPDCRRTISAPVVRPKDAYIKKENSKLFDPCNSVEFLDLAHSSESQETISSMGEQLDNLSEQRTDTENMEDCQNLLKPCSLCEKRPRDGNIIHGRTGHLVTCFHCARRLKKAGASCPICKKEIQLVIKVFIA
# Target sequence (Q00987 whole entry, looked up): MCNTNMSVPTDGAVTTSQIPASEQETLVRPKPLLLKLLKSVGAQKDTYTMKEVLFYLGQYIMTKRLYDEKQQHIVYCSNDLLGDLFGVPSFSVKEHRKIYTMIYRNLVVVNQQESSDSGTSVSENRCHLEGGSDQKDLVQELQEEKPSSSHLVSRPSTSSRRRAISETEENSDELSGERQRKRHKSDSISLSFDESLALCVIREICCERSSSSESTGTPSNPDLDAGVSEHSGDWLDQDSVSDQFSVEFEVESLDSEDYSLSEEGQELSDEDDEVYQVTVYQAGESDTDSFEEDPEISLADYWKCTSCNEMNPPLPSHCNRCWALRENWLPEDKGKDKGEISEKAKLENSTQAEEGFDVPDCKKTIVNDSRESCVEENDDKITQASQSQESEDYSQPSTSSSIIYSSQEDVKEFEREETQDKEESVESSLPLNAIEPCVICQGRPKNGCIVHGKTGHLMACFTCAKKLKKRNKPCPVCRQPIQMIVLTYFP
# tim10-1 inh – growth inhibitors of tim10-1 mutant yeast, primary screen, luminescence, uHTS; S. cerevisiae tim10-1 ts strain growth, BacTiter-Glo, 24 h; inhibition, % at 20 µM; AID 463190, 2010; 330,000 compounds, 2.2% hits;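 active = inhibition of at least 40%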;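 note: mutant grown at 25 °C; 0% = DMSO wells with yeast and 100% = wells holding no yeast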
# MPTP inh – mitochondrial permeability transition pore inhibitors, primary screen, biochemical, isolated mouse mitochondria, absorbance; Ca2+ swelling absorbance, 30 min; inhibition, % at 10 µM; 360,000 compounds, 1.4% hits;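 active = inhibition of 50% or more, scaled per plate between neutral and stimulator controls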;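 note: 0% = DMSO wells given calcium and 100% = 1 mM EGTA wells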
# TIM10 inh – growth inhibitors of isogenic TIM10 control yeast, primary screen, counter-screen for tim10-1 yeast inhibitor project, luminescence, uHTS; S. cerevisiae TIM10 strain growth, BacTiter-Glo luminescence, 24 h; inhibition, % at 10 µM; 330,000 compounds, 1.4% hits;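 active = inhibition of 40% or more at the single tested concentration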;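 note: wild-type TIM10 isogenic control strain grown at permissive 25 °C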
# tim23-1 inh – growth inhibitors of tim23-1 mutant yeast, primary screen, luminescence, uHTS; S. cerevisiae tim23-1 growth, BacTiter-Glo luminescence, 24 h; inhibition, % at 20 µM; 330,000 compounds, 1.3% hits; AID 463212, 2010;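 active = growth inhibition of the mutant yeast at or above 50%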;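 note: temperature-sensitive mutant grown at 25 °C; plate controls were DMSO-treated mutant yeast for no effect and medium wells lacking yeast for full effect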
# Mdm2 MdmX conf – Mdm2-MdmX complex disruptors, retested hits, confirmation, luminescence, single concentration. shares compounds with Mdm2-MdmX inh. Mdm2-MdmX binding, luminescent assay. inhibition, % at 8 µM. 10,000 compounds, 55% hits. AID 489028, 2010; in the data active = inhibition above about 40%
# Full FLuc ctr – full-length luciferase signal inhibition, confirmation, counter-screen for Mdm2/MdmX interaction inhibitor project, cell-based, single concentration, SaOS-2. shares compounds with Mdm2-MdmX inh. SaOS-2 full-length luciferase counterscreen, luminescence. inhibition, % at 8 µM. 6,200 compounds, 77% hits;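 active = mean inhibition at 8 µM reaching about 37%, which flags the compound as non-specific, limit read from the data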;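 note: p53-null SaOS-2 cells with luciferase driven by a doxycycline-inducible promoter; compound on cells about two nights before reading with doxycycline added after day one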
# * hit, by the source's call; nt = no result given. Hits are enriched below; roughly 6.3% of the tested compounds scored in any of these assays.
SMILES,Mdm2-MdmX inh,tim10-1 inh,MPTP inh,TIM10 inh,tim23-1 inh,Mdm2 MdmX conf,Full FLuc ctr
CCOC(=O)c1c(C)n(Cc2ccccc2)c2ccc(OCC(O)CNC(C)(C)C)cc12 (stereo unspecified),51*,23,-1,1,9,26,nt
CCCCCCC(=O)N/N=C/c1c(O)n(CCc2ccccc2)c(=O)[nH]c1=O,59*,5,-6,-11,-1,36,nt
C[C@@H]1O[C@@H](O[C@H]2C[C@@H](O)[C@]3(CO)[C@H]4[C@H](O)C[C@]5(C)[C@@H](C6COC(=O)C6)CC[C@]5(O)[C@@H]4CC[C@]3(O)C2)[C@H](O)[C@H](O)[C@H]1O (stereo partly specified),58*,6,-2,4,-2,67*,27
CCOC(=O)c1c(C)n(Cc2ccccc2)c2ccc(OCC(O)Cn3nc(C)nc3C)cc12 (stereo unspecified),-2,22,-1,6,17,nt,nt
COC1C(C)OC(OC2CC(C)(O)Cc3cc4c(c(O)c32)C(=O)c2c(O)cc3c(c2C4=O)OC2OC3(C)C(O)C(N(C)C)C2O)C(OC)C1(C)OC (stereo unspecified),nt,nt,1,nt,nt,nt,nt
O=C1NCN(c2ccccc2)C12CCN(C(c1ccccc1OC(F)(F)F)c1nnnn1C1CCCC1)CC2 (stereo unspecified),nt,nt,2,nt,nt,nt,nt
CC(=O)c1c(C)n(Cc2ccccc2)c2ccc(O)cc12,31,-10,8,7,7,nt,nt
C[C@]12CC[C@@H](O)CC1=CCC1C2CC[C@@]2(C)C1CC[C@@H]2O (stereo partly specified),nt,nt,0,nt,nt,nt,nt
C/C1=C\[C@@H](C)C/C=C/[C@H]2[C@@H]3O[C@]3(C)[C@@H](C)[C@H]3[C@H](Cc4c[nH]c5ccccc45)NC(=O)[C@]32C(=O)/C=C/C(=O)[C@@H]1O,83*,-30,-4,3,17,46*,21
Cc1cccc(C)c1-n1nnnc1C(c1cccs1)N1CCC2(CC1)C(=O)NCN2c1ccccc1 (stereo unspecified),nt,nt,2,nt,nt,nt,nt
CCOC(=O)[C@]12Cc3cc(C)ccc3[C@H]1N(Cc1ccccc1)C(=O)c1cc(F)c(F)cc12,nt,nt,-2,nt,nt,nt,nt
COC(=O)C1=C(c2ccc(F)cc2OCc2ccccc2)C[C@@H]2CC[C@H]1N2C(=O)NCCOc1ccccc1Cl,57*,11,0,8,15,29,nt
COc1ccc(CN(CCc2c[nH]c3ccccc23)Cc2ccc(OC)cc2)cc1,nt,nt,2,nt,nt,nt,nt
C[C@@H]1CN([C@@H](C)CO)C(=O)CCCn2cc(nn2)CO[C@H]1CN(C)C(=O)Oc1cccc2ccccc12,nt,nt,0,nt,nt,nt,nt
O=C1CC(N2CC2)C(=O)N1c1ccccc1 (stereo unspecified),nt,nt,-2,nt,nt,nt,nt
C(=NN1CCCCCC1)c1c[nH]c2ccccc12,nt,nt,0,nt,nt,nt,nt
CCCCCCC(=O)N/N=C/c1c(O)n(C(C)CC)c(=S)[nH]c1=O (stereo unspecified),58*,-11,19,-10,9,14,nt
COc1ccc2c(c1)C13CCCC[C@@H]1C(C2)N(C)CC3 (stereo partly specified),51*,0,-2,-4,11,25,nt
ClCCN(CCCl)c1ccc(C=Cc2ccncn2)cc1,nt,nt,0,nt,nt,nt,nt
O=c1c2ccccc2nc(-c2cccs2)n1-c1ccccc1,6,28,-5,7,28,nt,nt
Oc1ccc(-[n+]2c(-c3ccccc3)cc(-c3ccccc3)cc2-c2ccccc2)cc1,98*,6,3,-6,18,71*,59*
CCOC(=O)CNC(=O)N1Cc2cc(-c3cccc(F)c3)ccc2-n2nncc2C1,nt,nt,-2,nt,nt,nt,nt
COc1cc2c(cc1OC)-c1c(OC)c(OC)cc3c1C(C2)N(C)CC3 (stereo unspecified),44,17,1,3,11,nt,nt
COC(=O)C1=C(c2ccc(F)cc2OCc2ccccc2)C[C@@H]2CC[C@H]1N2C(=O)NCCOc1ccccc1,37,18,20,12,34,nt,nt
C1=NCCc2c1[nH]c1ccccc21,52*,-14,2,4,-38,-54,nt
SMILES,Mdm2-MdmX inh,tim10-1 inh,MPTP inh,TIM10 inh,tim23-1 inh,Mdm2 MdmX conf,Full FLuc ctr
c1ccc2oc(N3CCNCC3)nc2c1,26,3,0,-33,-3,nt,nt
C/C=C1\NC(=O)[C@H](C)NC(=O)[C@@H](NC(=O)[C@H](Cc2ccc(O)cc2)NC(=O)[C@@H](NC(=O)/C(C)=C/C)C(C)C)[C@@H](C)OC(=O)[C@H](CCCc2ccc(O)cc2)NC(=O)[C@@H](CCC(=O)O)NC1=O,nt,nt,0,nt,nt,nt,nt
CCCCn1c(=O)c(C(=O)Nc2cnccn2)c(O)c2ccccc21,57*,-23,0,-1,19,29,89*
CCOC(=O)c1cc2c(cn1)[C@@H](CCO)NC2,nt,nt,0,nt,nt,nt,nt
O=C1CN=C(c2ccc(F)cc2)c2oc3ccccc3c2N1,18,-5,2,5,6,nt,nt
CC12CCC3C(CC=C4CC(O)CCC43C)C1C/C(=C\c1ccccc1F)C2=O (stereo unspecified),78*,-16,0,-12,18,27,nt
O=C1CN=C(c2ccc[nH]2)c2cc(Cl)ccc2N1,65*,-58,0,-58,-17,68*,53*
CCc1ccccc1NC(=O)CSc1nnc([C@@H](N)Cc2c[nH]c3ccccc23)o1,14,23,-1,29,26,nt,nt
COc1cccc(OC)c1C1=NCC(=O)Nc2c1oc1ccc(Br)cc21,70*,31,0,6,18,68*,78*
CC(=O)c1c(C)n(C2CCCCC2)c2ccc(O)cc12,82*,7,0,6,8,82*,48*
NC(Cc1ccccc1Cl)c1nn[nH]n1 (stereo unspecified),nt,nt,0,nt,nt,nt,nt
Cc1cccc(-n2c(CN3C(=O)c4ccccc4C3=O)nc3ccccc3c2=O)n1,9,9,-1,-5,1,nt,nt
COc1cc2c(cc1O)C[C@H]1NCCc3cc4c(c-2c31)OCO4,61*,14,0,11,15,39,41*
COc1cc2c(cc1OC)-c1c3c(cc4c1[C@@H](C2)N(C)CC4)OCO3,54*,-37,2,-88,9,48*,40*
Brc1ccc2c(c1)C(OC1CN3CCC1CC3)c1ccccc1CS2 (stereo unspecified),80*,32,-1,38,24,67*,34
COc1c2c(cc3c1OCO3)CCN(C)C2,-17,-10,0,0,-10,nt,nt
C[C@@H]1O[C@@H](O[C@@H]2C=C3CCC4C(CC[C@]5(C)[C@@H](c6ccc(=O)oc6)CC[C@]45O)[C@@]3(C)CC2)[C@H](O)[C@H](O)[C@H]1O (stereo partly specified),83*,13,-1,-1,14,81*,49*
